G9a inh: inhibitors of human histone lysine methyltransferase G9a | 350,000 tested, 8.8% active | Q96KQ7 | Potency, µM (doses to about 102 µM), for inactives: top-dose activity, negative = inhibition, actives largely listed as inhibitors | G9a H3K9 monomethylation, AlphaScreen, 2 h; note: potency is the fitted concentration of half-maximal effect; % is set by controls: 0 for no effect and ±100 for the full control effect; nearly all actives have a fitted effect of over 75% in size
Target sequence (Q96KQ7 913-1193 limits assumed): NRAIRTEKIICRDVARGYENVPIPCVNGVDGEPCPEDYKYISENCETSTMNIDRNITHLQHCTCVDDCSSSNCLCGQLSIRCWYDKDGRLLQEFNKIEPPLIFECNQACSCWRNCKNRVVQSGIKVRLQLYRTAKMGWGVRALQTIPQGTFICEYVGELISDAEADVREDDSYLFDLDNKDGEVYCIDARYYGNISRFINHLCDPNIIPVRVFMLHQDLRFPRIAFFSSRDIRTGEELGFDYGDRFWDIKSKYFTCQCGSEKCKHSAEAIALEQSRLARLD
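Compounds were preincubated with 20 nM G9a for 15 min, after which biotinylated H3K9 peptide (500 nM) and SAM (20 uM) started a 2 h room-temperature reaction. Monomethylated product was quantified by antibody-based AlphaScreen chemiluminescence.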
PI5P4K alpha inh: PI5P4K alpha (human) kinase inhibition | PI5P4Kalpha enzyme, ADP-Glo luminescence, 60 min; active compounds read low | max response, % | 330,000 tested, 1.2% active; active = max response of -50% or lower; inconclusive = between -30% and -50%; inactive = -30% or higher; note: value at the top dose of about 77 µM; % is set by controls: 0 for no effect and ±100 for the full control effect
Target sequence (P48426 whole entry, looked up): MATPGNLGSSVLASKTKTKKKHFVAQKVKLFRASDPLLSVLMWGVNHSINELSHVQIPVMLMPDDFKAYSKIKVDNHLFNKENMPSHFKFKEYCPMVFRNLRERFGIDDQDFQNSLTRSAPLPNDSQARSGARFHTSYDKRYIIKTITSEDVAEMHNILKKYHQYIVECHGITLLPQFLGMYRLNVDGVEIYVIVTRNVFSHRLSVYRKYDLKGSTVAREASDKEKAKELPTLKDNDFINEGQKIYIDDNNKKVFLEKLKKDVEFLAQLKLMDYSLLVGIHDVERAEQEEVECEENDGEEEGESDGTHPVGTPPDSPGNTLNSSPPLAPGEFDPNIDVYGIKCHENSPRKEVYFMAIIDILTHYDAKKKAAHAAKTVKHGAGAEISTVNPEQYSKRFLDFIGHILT
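qHTS, 1536-well: enzyme/substrate mix, compound by pin tool, 5 microM ATP final; RT 60 min; ADP-Glo reagents 1 (45 min) then 2 (30 min); luminescence.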
HP1b binding inh: blocks HP1-beta chromodomain binding to methylated histone tails. AID 540317. P83916. 390,000 tested, 0.56% active. AlphaScreen HP1-beta / biotin-H3K9me3 peptide binding. Potency, µM (top dose mostly 114 µM), without a hit: at the highest dose activity change, negative = inhibition, actives largely listed as inhibitors; note: potency is the fitted concentration of half-maximal effect; nearly all actives have a fitted effect of over 70% in size
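Compound inhibition of the preformed complex between 50 nM HP1-beta and 50 nM biotinylated H3K9me3 peptide was read by AlphaScreen. Buffer was PBS pH 7.4 with 0.01% Tween-20. Incubations ran 30 min at room temperature, with 10 ug/mL donor/acceptor beads.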
BAZ2B inh: blocks human BAZ2B | AlphaScreen BAZ2B-H3K14Ac peptide displacement | Potency, µM (doses to about 114 µM), for the others: at the highest dose activity change, negative = inhibition, actives largely listed as inhibitors | 360,000 tested, 4.4% active | Q9UIF8; note: potency is the fitted concentration of half-maximal effect; % is set by controls: 0 for no effect and ±100 for the full control effect; nearly all actives have a fitted effect of over 60% in size
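BAZ2B (50 nM) with biotin-H3(5-23)K14Ac peptide (50 nM) in PBS pH 7.4, 0.01% Tween-20, preformed 30 min, then compound 30 min at room temperature; top concentration 110uM. AlphaScreen streptavidin donor/nickel chelate acceptor beads (10 ug/mL final), 20 min dark, signal read.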
JMJD2A Tudor: blocks the human JMJD2A Tudor domain; O75164; AlphaScreen JMJD2A-Tudor / H3K4me3 peptide binding; Potency, µM (series often up to 114 µM), for inactives: at the top dose activity change, negative = inhibition, most hits filed as inhibitors; 390,000 tested, 4.4% active; AID 504339; note: potency is the fitted concentration of half-maximal effect; % is set by controls: 0 for no effect and ±100 for the full control effect; nearly all actives have a fitted effect of over 50% in size
PLK1 PBD block: inhibitors of human PLK1 polo-box domain binding. Plk1 PBD binding of FITC phosphopeptide, fluorescence polarization. Potency, µM, for the others: max response, negative = inhibition, actives largely listed as inhibitors. 360,000 tested, 2.8% active; note: potency is the fitted concentration of half-maximal effect; series mostly up to about 57 µM; % is set by controls: 0 for no effect and ±100 for the full control effect; nearly all actives have a fitted effect of over 65% in size
* hit, by the source's call; u = inconclusive; x = no result given; ! = not active in a repeat; [ ] = another dose, or the depositor's remark. This is a sample that favours compounds with a hit; in the whole collection about 12% have one here. Unless noted, calls come from the whole dose curve; as a rule, active = well fitted curve in the direction sought with a large enough effect; inconclusive = small, poorly fitted or top-dose-only effect, or another doubt; inactive = no such curve, though single readings can be large; an effect the other way counts as inactive or inconclusive.

SMILES	G9a inh	PI5P4K alpha inh	HP1b binding inh	BAZ2B inh	JMJD2A Tudor	PLK1 PBD block
CC1CCCC(C)N1S(=O)(=O)c1ccc(NC(=O)CNCC2CCCO2)cc1 (stereo not given)	8.9µM*	x	6%	56µM*	18µM*	-1%
Cc1ccc(NC(=O)c2c(C)oc3nc(C)nc(N4CCCC4)c23)c(C)c1	-10%[59 µM]	x	-6%	1%[57.1 µM]	-16%	x
COc1ccc(/C=C/C(=O)OC(C)CN2CCOCC2)cc1 (stereo not given)	x	-4	9%	4%	-24%	-9%
CC(=O)CSc1nc2c(c(=O)[nH]c(=O)n2C)n1Cc1cccc(Br)c1	22µM*	0	-8%	-3%	-22%	19µM*
Cc1ccnc(Nc2nc(-c3ccc(O)c(O)c3)cs2)c1	28µM*	-11	u	40µM*	56µM*	-10%
COc1ccccc1NC(=O)c1ccc(N)cc1	u	x	31%	-30%	-17%	-2%
Clc1cc(Br)ccc1OCCOCCN1CCCC1	40µM*	5	u	u	32µM*	-2%
CC(=O)Nc1ccc(S(=O)(=O)NCCC(=O)OCC(=O)N2CCN(C(=O)c3ccco3)CC2)cc1	x	-16	7%	50µM*	-29%	-9%
COc1cccc(C2/C(=C(\O)c3c(C)nc4c(C)cccn34)C(=O)C(=O)N2CCCN(C)C)c1 (stereo not given)	50µM*	x	x	-6%	x	x
CCc1ccccc1NC(=O)N1CCOc2ccccc21	-21%[59 µM]	x	50%	u	-12%	x
COc1ccc(CNc2nc3ccccc3n2CCN2CCCCC2)cc1	u	1	16%	-29%	-17%	-1%
COc1ccc(N2CCN(c3csc4ccc(Cl)cc4c3=O)CC2)cc1	-51%[59 µM]	x	-13%[57 µM]	50µM*	u	x
COc1ccc(NC(=O)C2C3C=CC(C3)C2C(=O)O)cc1 (stereo not given)	3%	3	38%	-13%	-16%[11.4 µM]	-16%
C=CCNc1nnc(SC2CC(=O)N(c3ccc(OCCC)cc3)C2=O)s1 (stereo not given)	8.9µM*	4	-24%	-4%	35µM*	21µM*
COc1ccc(C(C(=O)NCc2ccccc2)N(C(=O)Cn2nnc3ccccc32)c2ccc(OC)cc2)cc1 (stereo not given)	0%[59 µM]	x	41%	0%	1%	x
CCC1(CC)SC(N)=NC1=O	x	9	-2%[57 µM]	x	-6%	u
CN(C)c1ccc(NC(=O)c2sc(SCC(=O)Nc3ccc(Br)cc3)nc2N)cc1	22%[59 µM]	-1	34%	-2%	-2%	-3%
Cc1ccc(N=Nc2c(C)[nH]n(-c3ccccc3)c2=O)cc1Br	3.5µM*	0	-2%	13µM*	u	-3%
S=C(NCc1ccco1)Nc1ccc(N2CCOCC2)cc1	u	-8	-14%	-6%	-24%[57.1 µM]	27µM*
Cc1cc(OC(C)C(=O)NCC2CCCO2)cc(C)c1Cl (stereo not given)	-9%[12.7 µM]	3	11%	1%	-9%	-10%
C[C@H]1c2cccc(O)c2C(=O)C2C(=O)C3(O)C(=O)C(C(N)=O)C(=O)[C@@H](N(C)C)[C@@H]3[C@@H](O)[C@@H]21 (stereo not given in full)	x	-4	36%	x	13µM*	-6%
COc1ccc(C2=C(N3CCN(c4cccc(C)c4C)CC3)c3ccccc3C2=O)cc1	3.2µM*	x	u	2.2µM*	5µM*	x
O=S(=O)(c1cc(Br)c(Br)s1)N1CCN(c2ccccc2)CC1	-6%[59 µM]	x	54%	5%	3%	x
COC(=O)CSc1nnc(Cc2ccccc2)n1-c1ccc(C)cc1	14%[59 µM]	-4	52%	-1%	-1%	-3%
O=C(O)c1ccc(N2Cc3ccccc3C2)cc1O	8.9µM*	x	1%	u	u	u
SMILES	G9a inh	PI5P4K alpha inh	HP1b binding inh	BAZ2B inh	JMJD2A Tudor	PLK1 PBD block
N=C(N)Sc1nc(N2CCCCC2)nc(N2CCCCC2)n1	9%[12.7 µM]	4	30%	79µM*	-14%	-5%
CC(C)n1c(SCC(=O)Nc2ccc(N3CCOCC3)cc2)nnc1-c1ccco1	-39%	3	31%	-16%	32µM*	-8%
COc1ccc(-c2nc3c(c(SCC(=O)N4CCCCC4)n2)Cc2c(CO)cnc(C)c2O3)cc1	u	x	8%	u	-22%	x
Nc1ccc2c(c1)C(=O)N(c1ccc3ccccc3c1)C2=O	x	x	63%	x	11%	x
O=C(CN1C(=O)C2C3CC(C(Br)C3Br)C2C1=O)OCC(=O)c1cccc([N+](=O)[O-])c1 (stereo not given)	0%	-10	-13%	x	-1%	21µM*
CCOC(=O)/C=C/C(=O)N1CCc2ccccc21	12%[0.501 µM]	1	14%	u	-16%	-12%
Cc1ccc(C)c(N2CCN(S(=O)(=O)c3csc(C(N)=O)c3)CC2)c1	12%[59 µM]	-5	6%	u	-29%	-8%
CCc1ccc(CNC(=O)CN2C(=O)c3cccnc3Oc3ccc(Cl)cc32)cc1	-5%[59 µM]	x	14%	-5%	-7%	x
COc1ccc(CCN2CC(C(=O)NCCc3ccc(C)cc3)CC2=O)cc1OC (stereo not given)	2%[59 µM]	-15	-12%	56µM*!	-35%	-10%
C=CCc1ccc(OCCCCOc2ccc(C(=O)O)cc2)c(OC)c1	u	6	14%	u	-17%	-19%
COC(=O)N=Nc1c(O)[nH]c2ccc(Br)cc12	7%	4	5%	-3%	-25%	2%
COc1ccc(C2N(c3ccc(Cl)cc3)N=C(C(C)=O)N(C)N2C(C)=O)cc1 (stereo not given)	28µM*	-3	-11%	u	u	-8%
C[c-]1[c-](C)[c-](C)[c-](C)[c-]1C.[Fe].c1cc2nccc(N3CCCC3)[c-]2c1 (stereo not given)	u	u	18µM*!	40µM*	45µM*	u
COc1ccc(N(C(=O)CNC(=O)c2ccco2)C(C(=O)NC2CCCCC2)c2ccco2)cc1 (stereo not given)	-3%	-1	49%	18%	10%	2%
CN(C)C=Nc1nonc1-c1ncn[nH]1	22µM*	1	10%	-10%	2.5µM*	-6%
Cc1c(N(C)S(=O)(=O)c2cccc(C(=O)NC(C)C)c2)c(=O)n(-c2ccccc2)n1C	32µM*	5	6%	-2%	-23%	30µM*
COc1ccccc1NC(=O)Cn1c(SCC(=O)N(C)c2ccccc2)nc2ccccc21	-3%[59 µM]	x	16%	-27%	-23%	x
Cc1ccc(CSc2nnc(CCCCCNC(=O)OC(C)(C)C)o2)cc1	u	3	112%	27%	50%	4%
Nc1nc2ccccc2n1Cc1ccc(Cl)c(Cl)c1	x	5	35%	-4%	-19%	2%
c1ccc(C2=Nc3ccccc3SC2c2nc3ccccc3[nH]2)cc1 (stereo not given)	13µM*	x	x	u	x	x
O=C(NNS(=O)(=O)c1ccccc1)c1sccc1-n1cccc1	-11%	-7	34%	u	-10%	-6%
CCOC(=O)c1c(CSc2ccccc2)n(C)c2cc(Br)c(OCC(O)CNC(CO)(CO)CO)cc12 (stereo not given)	40µM*	-4	56µM*	u	u	-4%
Cc1cccc(C2=N[C@@H](Cc3ccccc3)CO2)c1	6%	x	x	x	x	x
CC(C)[C@H](NC(=O)C1CC(=O)N(c2ccc3c(c2)OCO3)C1)C(=O)NC1CCCC1 (stereo not given in full)	56µM*	-18	65%	u	21%	-13%
CN1C(=O)/C(=C/C=C2\SCCN2C)N(C)C1=S	40µM*	-24	u	-35%	-22%	40%
